Where a name gives a salt, the structure may show the parent alone.
Experiments:
Conditions in all cases: incubation time: 27 h, anaerobic, 37 °C;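 for the amine columns active = adjusted P below 0.05 in both replicates with a change the same way and a mean fold change under 0.8 or over 1.25; inactive = the rest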
[1] = test system: Clostridium sporogenes DSM 1664; assay: growth (OD595) fold change vs plate DMSO controls (fold change (ratio)); higher = more growth
Summary of the method: (§1)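 The reported measure is growth: the fold change against the median of DMSO controls on the plate. Absorbance at 595 nm from anaerobic 96-well mGAM cultures grown for 27 h at 37 °C was blank-subtracted, corrected for background with 20 µM compound solutions in water, and converted to OD with a calibration factor of 5. Fold changes above 1.5 appear as NA, and values are the mean of 2 biological replicates.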

Escherichia coli IAI1 [2] = assay: as above
Summary of the method: as §1

[3] = test system: Klebsiella aerogenes DSM 30053; assay: as above
Summary of the method: as §1

[4] = test system: Ruminococcus gnavus DSM 108212; assay: as above
Summary of the method: as §1

[5] = test system: Klebsiella aerogenes DSM 30053; assay: fold change of Histamine concentration vs plate DMSO controls (fold change (ratio)); higher = more amine produced, active = hit call of the paper (significant change in both replicates, either direction)
Summary of the method: (§2)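 Extracts of whole anaerobic mGAM cultures were analysed for amines by LC–triple-quadrupole MS with dynamic MRM and external calibration curves, with drift corrected within batch. Four gut strains were grown at 37 °C for 27 h in 80 µL wells with compounds at 20 µM final, sweeteners at 50 µM final. Each value expresses fold change over plate DMSO controls. The average of 2 biological replicates is shown.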

[6] = test system: Clostridium sporogenes DSM 1664; assay: fold change of Tryptamine concentration vs plate DMSO controls (fold change (ratio)); higher = more amine produced, active = hit call of the paper (significant change in both replicates, either direction)
Summary of the method: as §2

[7] = test system: Ruminococcus gnavus DSM 108212; assay: as above
Summary of the method: as §2

Escherichia coli IAI1 [8] = assay: fold change of Putrescine concentration vs plate DMSO controls (fold change (ratio)); higher = more amine produced, active = hit call of the paper (significant change in both replicates, either direction)
Summary of the method: as §2

[9] = test system: Klebsiella aerogenes DSM 30053; assay: as above
Summary of the method: as §2

Escherichia coli IAI1 [10] = assay: fold change of Cadaverine concentration vs plate DMSO controls (fold change (ratio)); higher = more amine produced, active = hit call of the paper (significant change in both replicates, either direction)
Summary of the method: as §2

[11] = test system: Klebsiella aerogenes DSM 30053; assay: as above
Summary of the method: as §2

[12] = test system: Ruminococcus gnavus DSM 108212; assay: fold change of 2-Phenylethylamine concentration vs plate DMSO controls (fold change (ratio)); higher = more amine produced, active = hit call of the paper (significant change in both replicates, either direction)
Summary of the method: as §2

| SMILES | growth [1] | growth (Escherichia coli IAI1 [2]) | growth [3] | growth [4] | fold change of Histamine concentration [5] | fold change of Tryptamine concentration [6] | fold change of Tryptamine concentration [7] | fold change of Putrescine concentration (Escherichia coli IAI1 [8]) | fold change of Putrescine concentration [9] | fold change of Cadaverine concentration (Escherichia coli IAI1 [10]) | fold change of Cadaverine concentration [11] | fold change of 2-Phenylethylamine concentration [12] |
| --- | --- | --- | --- | --- | --- | --- | --- | --- | --- | --- | --- | --- |
| O=C1OC(CN2CCOCC2)CN1/N=C/c1ccc([N+](=O)[O-])o1 (stereo unspecified) [Furaltadone hydrochloride] (20 µM) | 0.861 | 1.04 | 0.945 | 0.987 | 0.938 (inactive) | 0.89 (inactive) | 0.852 (inactive) | 0.777 (inactive) | 0.939 (inactive) | 1.7 (active) | 1.01 (inactive) | 0.929 (inactive) |
| CC(=O)CC(c1ccc([N+](=O)[O-])cc1)c1c(O)c2ccccc2oc1=O (stereo unspecified) [Acenocoumarol] (20 µM) | 0.894 | 1.02 | 1.02 | 0.886 | 0.909 (inactive) | 0.94 (inactive) | 1.01 (inactive) | 1.05 (inactive) | 0.989 (inactive) | 1.01 (inactive) | 1.01 (inactive) | 1.02 (inactive) |
| OCCN1C[C@H](O)[C@@H](O)[C@H](O)[C@H]1CO [Miglitol] (20 µM) | 1.09 | 1.01 | 1.02 | 1.05 | 1.02 (inactive) | 1 (inactive) | 1.02 (inactive) | 1 (inactive) | 1.01 (inactive) | 0.964 (inactive) | 1.01 (inactive) | 1.03 (inactive) |
| CC(C)C[C@H](NC(=O)[C@@H](O)[C@H](N)Cc1ccccc1)C(=O)O [Ubenimex] (20 µM) | 1.02 | 0.971 | 0.969 | 0.332 | 0.887 (inactive) | 1.15 (inactive) | 0.148 (active) | 1.04 (inactive) | 0.95 (inactive) | 0.936 (inactive) | 0.973 (inactive) | 0.168 (active) |
| CN1CCC(=C2c3ccccc3C=Cc3ccccc32)CC1 [Cyproheptadine hydrochloride] (20 µM) | 0.683 | 1.01 | 0.98 | 1.15 | 1.03 (inactive) | 1.18 (inactive) | 0.98 (inactive) | 0.969 (inactive) | 0.996 (inactive) | 0.973 (inactive) | 0.999 (inactive) | 1 (inactive) |
| CCOC(=O)C1=C[C@@H](OC(CC)CC)[C@H](NC(C)=O)[C@@H](N)C1 [Oseltamivir phosphate] (20 µM) | 0.866 | 0.987 | 1.01 | 1.01 | 1.03 (inactive) | 1.05 (inactive) | 1.03 (inactive) | 1.02 (inactive) | 1 (inactive) | 1.03 (inactive) | 1 (inactive) | 1.05 (inactive) |
| O=C1NS(=O)(=O)c2ccccc21 [Saccharin] (50 µM) | 0.975 | 1.02 | 0.976 | 1.11 | 1.01 (inactive) | 1.02 (inactive) | 1 (inactive) | 1.05 (inactive) | 1.01 (inactive) | 1.06 (inactive) | 0.996 (inactive) | 1.02 (inactive) |
| O=C(CCCN1CC=C(n2c(=O)[nH]c3ccccc32)CC1)c1ccc(F)cc1 [Droperidol] (20 µM) | 1.02 | 0.959 | 1.02 | 0.835 | 0.994 (inactive) | 0.988 (inactive) | 0.963 (inactive) | 0.977 (inactive) | 1.02 (inactive) | 1.03 (inactive) | 1 (inactive) | 0.956 (inactive) |
| CC(C)NCC(O)c1cc(O)cc(O)c1 (stereo unspecified) [Metaproterenol sulfate] (20 µM) | 0.982 | 1.03 | 1.02 | 1.17 | 0.981 (inactive) | 1.03 (inactive) | 0.957 (inactive) | 1.03 (inactive) | 0.979 (inactive) | 0.974 (inactive) | 0.992 (inactive) | 0.938 (inactive) |
| CC(C(=O)O)c1ccc2c(c1)CC(=O)c1ccccc1S2 (stereo unspecified) [Zaltoprofen] (20 µM) | 0.876 | 0.998 | 0.985 | 0.873 | 1.1 (inactive) | 1.01 (inactive) | 1.12 (inactive) | 1.01 (inactive) | 1.04 (inactive) | 0.931 (inactive) | 1.05 (inactive) | 1.33 (inactive) |
| OCc1cc(C(O)CNCCCCCCOCCCCc2ccccc2)ccc1O (stereo unspecified) [Salmeterol] (20 µM) | 1.17 | 1.02 | 1 | 0.975 | 1.04 (inactive) | 1.04 (inactive) | 0.936 (inactive) | 1.07 (inactive) | 0.975 (inactive) | 1.02 (inactive) | 0.986 (inactive) | 0.981 (inactive) |
| CNCC[C@@H](Oc1cccc2ccccc12)c1cccs1 [(R)-Duloxetine hydrochloride] (20 µM) | 1.03 | 1.07 | 0.994 | 0.9 | 1.01 (inactive) | 0.986 (inactive) | 0.979 (inactive) | 1.04 (inactive) | 0.994 (inactive) | 0.952 (inactive) | 0.986 (inactive) | 1.02 (inactive) |
| Cc1scc2c1N(C(=O)CN1CCN(C)CC1)c1ccccc1NC2=O [Telenzepine dihydrochloride] (20 µM) | 1.09 | 1.07 | 1 | 1.01 | 0.927 (inactive) | 1.01 (inactive) | 1.01 (inactive) | 1.06 (inactive) | 0.984 (inactive) | 1 (inactive) | 1.01 (inactive) | 0.964 (inactive) |
